The source made the active and inactive calls. How the source made its calls: active means hit-call score of the fitted dose curve at least 0.9, where 1 is the maximum; inactive means score below 0.9.
Key:
[1] = read-out: Tissue Factor, F3 (gene 2152); experiment: BSK_CASM3C_TissueFactor: BioMAP Diversity Plus: CASM3C Assay for Tissue Factor Biomarker Activity (AID 2283052); settings: primary human coronary artery smooth muscle cells; actives raise or lower the signal;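 further: cell surface tissue factor protein level read by ELISA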
[2] = read-out: Interferon-gamma inducible Protein 10 (IP10), CXCL10 (gene 3627); experiment: BSK_hDFCGF_IP10: BioMAP Diversity Plus: hDFCGF Assay for Interferon-gamma inducible Protein 10 (IP10) Biomarker Activity (AID 2283053); settings: primary human foreskin fibroblasts; actives raise or lower the signal
Method in brief: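 Primary human foreskin fibroblasts exposed to chemicals for 24 h. IP-10 measured by ELISA; changes fitted bidirectionally against DMSO baseline.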

[3] = read-out: Urokinase-type plasminogen activator receptor (uPAR), PLAUR (gene 5329); experiment: BSK_CASM3C_uPAR: BioMAP Diversity Plus: CASM3C Assay for Urokinase-type plasminogen activator receptor (uPAR) Biomarker Activity (AID 2283054); settings: primary human coronary artery smooth muscle cells; actives raise or lower the signal;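 further: cell-surface uPAR protein level quantified by ELISA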
[4] = read-out: Vascular cell adhesion molecule 1 (VCAM1), VCAM1 (gene 7412); experiment: BSK_CASM3C_VCAM1: BioMAP Diversity Plus: CASM3C Assay for Vascular cell adhesion molecule 1 (VCAM1) Biomarker Activity (AID 2283055); settings: primary human coronary artery smooth muscle cells; actives raise or lower the signal;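 further: VCAM-1 protein level quantified by ELISA on the cells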
[5] = read-out: Collagen III, COL3A1 (gene 1281); experiment: BSK_hDFCGF_CollagenIII: BioMAP Diversity Plus: hDFCGF Assay for Collagen III Biomarker Activity (AID 2283056); settings: primary human foreskin fibroblasts; actives raise or lower the signal
Method in brief: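 Response relative to DMSO, fitted in both directions, reflects ELISA-measured collagen III in human primary skin fibroblasts 24 h after compound addition.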

[6] = read-out: Epidermal growth factor receptor (EGFR), EGFR (gene 1956); experiment: BSK_hDFCGF_EGFR: BioMAP Diversity Plus: hDFCGF Assay for Epidermal growth factor receptor (EGFR) Biomarker Activity (AID 2283057); settings: primary human foreskin fibroblasts; actives raise or lower the signal
Method in brief: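 Primary human foreskin fibroblasts (hDFCGF system), sampled 24 h after dosing; EGFR quantified by ELISA. Bidirectional fit relative to DMSO baseline; SRB total-protein staining in parallel cultures for cytotoxicity.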

[7] = read-out: Interleukin-8 (IL8), CXCL8 (gene 3576); experiment: BSK_hDFCGF_IL8: BioMAP Diversity Plus: hDFCGF Assay for Interleukin-8 (IL8) Biomarker Activity (AID 2283058); settings: primary human foreskin fibroblasts; actives raise or lower the signal
Method in brief: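 Fibroblast monolayers (human foreskin, hDFCGF) received test chemical for 24 h before ELISA detection of IL-8; either increases or decreases relative to DMSO count as activity.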

[8] = BSK_hDFCGF_Proliferation: Cell Proliferation Assessment in the BioMAP Diversity Plus: hDFCGF Assay (AID 2283059); settings: primary human foreskin fibroblasts;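 further: curves fitted for both rise and fall of signal versus DMSO baseline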
Method in brief: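 Primary human foreskin fibroblasts, sub-confluent; […]; 10% TCA fix, 0.1% SRB stain, A560 total protein. Gain/loss fitted bidirectionally vs DMSO control.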

[9] = read-out: Macrophage colony-stimulating factor (MCSF), CSF1 (gene 1435); experiment: BSK_hDFCGF_MCSF: BioMAP Diversity Plus: hDFCGF Assay for Macrophage colony-stimulating factor (MCSF) Biomarker Activity (AID 2283060); settings: primary human foreskin fibroblasts; actives raise or lower the signal
Method in brief: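 fibroblasts (human foreskin, primary), 24 h post-dose; M-CSF by ELISA; bidirectional fit, DMSO = baseline.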

[10] = BSK_hDFCGF_SRB: Viability Assessment in the BioMAP Diversity Plus: hDFCGF Assay (AID 2283061); settings: primary human foreskin fibroblasts;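 further: cells exposed to compound for 24 h before the read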
Method in brief: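 SRB-based viability read on primary human skin fibroblasts at 24 h: TCA fixation, 0.1% dye, 560 nm. Gain or loss of signal is fitted against the DMSO negative control.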

[11] = read-out: TIMP metallopeptidase inhibitor 1 (TIMP1), TIMP1 (gene 7076); experiment: BSK_hDFCGF_TIMP1: BioMAP Diversity Plus: hDFCGF Assay for TIMP metallopeptidase inhibitor 1 (TIMP1) Biomarker Activity (AID 2283062); settings: primary human foreskin fibroblasts; actives raise or lower the signal
Method in brief: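 Bidirectional curve fitting against DMSO baseline yielded this endpoint, based on ELISA detection of TIMP-1 in primary human foreskin fibroblasts exposed to compound for 24 h.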

[12] = read-out: Monokine induced gamma interferon (MIG), CXCL9 (gene 4283); experiment: BSK_hDFCGF_MIG: BioMAP Diversity Plus: hDFCGF Assay for Monokine induced gamma interferon (MIG) Biomarker Activity (AID 2283063); settings: primary human foreskin fibroblasts; actives raise or lower the signal
Method in brief: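 Endpoint derived by bidirectional fitting relative to DMSO; MIG quantified via ELISA in primary human foreskin fibroblasts harvested 24 h after dosing.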

[13] = read-out: Matrix Metallopeptidase 1 (MMP1), MMP1 (gene 4312); experiment: BSK_hDFCGF_MMP1: BioMAP Diversity Plus: hDFCGF Assay for Matrix Metallopeptidase 1 (MMP1) Biomarker Activity (AID 2283064); settings: primary human foreskin fibroblasts; actives raise or lower the signal
Method in brief: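 Primary human foreskin fibroblasts exposed to chemicals for 24 h; MMP1 measured by ELISA. Cytotoxicity tracked by SRB staining in parallel cultures; bidirectional fit relative to DMSO.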

[14] = read-out: Vascular cell adhesion molecule 1 (VCAM1), VCAM1 (gene 7412); experiment: BSK_hDFCGF_VCAM1: BioMAP Diversity Plus: hDFCGF Assay for Vascular cell adhesion molecule 1 (VCAM1) Biomarker Activity (AID 2283065); settings: primary human foreskin fibroblasts; actives raise or lower the signal;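 on AC50: VCAM-1 protein level quantified by ELISA after 24 h chemical exposure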
Method in brief: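 Measured after 24 h chemical treatment of primary human skin fibroblasts, VCAM-1 was detected by ELISA and concentration-response analysed in both directions versus DMSO vehicle.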

[15] = read-out: Plasminogen activator inhibitor-1 (PAI1), SERPINE1 (gene 5054); experiment: BSK_hDFCGF_PAI1: BioMAP Diversity Plus: hDFCGF Assay for Plasminogen activator inhibitor-1 (PAI1) Biomarker Activity (AID 2283066); settings: primary human foreskin fibroblasts; actives raise or lower the signal
Method in brief: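 Human foreskin fibroblast primary cells, 24 h chemical exposure; PAI-1 measured by ELISA. Bidirectional fitting relative to DMSO; parallel cultures stained with SRB for total protein to flag overt cytotoxicity.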

[16] = read-out: Intercellular Adhesion Molecule 1 (ICAM1), ICAM1 (gene 3383); experiment: BSK_KF3CT_ICAM1: BioMAP Diversity Plus: KF3CT Assay for Intercellular Adhesion Molecule 1 (ICAM1) Biomarker Activity (AID 2283067); settings: primary human keratinocytes with fibroblasts; actives raise or lower the signal
Method in brief: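 Bidirectional curve fitting against a DMSO baseline was applied to ICAM-1 ELISA signal from primary human skin co-cultures harvested 24 h after treatment, with SRB staining of parallel wells for overt cytotoxicity.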

[17] = read-out: Interferon-gamma inducible Protein 10 (IP10), CXCL10 (gene 3627); experiment: BSK_KF3CT_IP10: BioMAP Diversity Plus: KF3CT Assay for Interferon-gamma inducible Protein 10 (IP10) Biomarker Activity (AID 2283068); settings: primary human keratinocytes with fibroblasts; actives raise or lower the signal
Method in brief: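 In a primary skin co-culture of keratinocytes and fibroblasts, IP-10 is quantified by ELISA at 24 h after dosing. SRB staining of parallel wells monitors overt toxicity. Curves are fitted both directions against DMSO.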

[18] = BSK_KF3CT_SRB: Viability Assessment in the BioMAP Diversity Plus: KF3CT Assay (AID 2283069); settings: primary human keratinocytes with fibroblasts;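 further: total protein by sulforhodamine B staining as a cytotoxicity measure; fitted for both signal gain and loss against DMSO baseline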
Method in brief: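 Human keratinocyte and foreskin fibroblast co-culture exposed to chemical for 24 h. Total protein measured in parallel cultures by 0.1% sulforhodamine B staining after 10% TCA fixation, read at 560 nm; bidirectional fit relative to DMSO.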

[19] = read-out: Interleukin-1 alpha (IL1a), IL1A (gene 3552); experiment: BSK_KF3CT_IL1a: BioMAP Diversity Plus: KF3CT Assay for Interleukin-1 alpha (IL1a) Biomarker Activity (AID 2283070); settings: primary human keratinocytes with fibroblasts; actives raise or lower the signal
Method in brief: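 Primary human keratinocyte plus foreskin fibroblast co-culture, dosed and measured at 24 h in 96-well plates. IL-1a level quantified by ELISA; bidirectional fit relative to DMSO.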

[20] = read-out: TIMP metallopeptidase inhibitor 2 (TIMP2), TIMP2 (gene 7077); experiment: BSK_KF3CT_TIMP2: BioMAP Diversity Plus: KF3CT Assay for TIMP metallopeptidase inhibitor 2 (TIMP2) Biomarker Activity (AID 2283071); settings: primary human keratinocytes with fibroblasts; actives raise or lower the signal
Method in brief: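 Co-culture of human primary keratinocytes and foreskin fibroblasts, measured 24 h after chemical dosing. TIMP-2 quantified by ELISA and fitted in both directions relative to DMSO. Cytotoxicity checked in parallel cultures by SRB total-protein staining.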

Measured: AC50

C#CC(O)C(CC)CCCC (stereo not given)
inactive: [1] | [2] | [3] | [4] | [5] | [6] | [7] | [8] | [9] | [10] | [11] | [12] | [13] | [14] | [15] | [16] | [17] | [18] | [19]

S=c1[nH]c2ccccc2s1
active: [5] 6.58 µM
inactive: [1] | [2] | [3] | [4] | [6] | [7] | [8] | [9] | [10] | [11] | [12] | [13] | [14] | [15] | [16] | [17] | [18] | [19]

Cn1cnc2c1c(=O)[nH]c(=O)n2C
inactive: [1] | [2] | [3] | [4] | [5] | [6] | [7] | [8] | [9] | [10] | [11] | [12] | [13] | [14] | [15] | [16] | [17] | [18] | [19] | [20]

NC=O
inactive: [1] | [2] | [3] | [4] | [5] | [6] | [7] | [9] | [10] | [11] | [12] | [13] | [14] | [15] | [16] | [17] | [18] | [19]
active: [8] 19.2 µM

CC(COCC(C)OC(=O)c1ccccc1)OC(=O)c1ccccc1 (stereo not given)
inactive: [1] | [2] | [3] | [4] | [5] | [6] | [7] | [9] | [10] | [11] | [12] | [13] | [14] | [15] | [16] | [17] | [18] | [19]
active: [8] 33.7 µM

Cc1cc(SC2=C(O)C[C@@](CCc3ccc(N)cc3)(C(C)C)OC2=O)c(C(C)(C)C)cc1CO
inactive: [1] | [2] | [3] | [4] | [5] | [6] | [7] | [8] | [9] | [10] | [11] | [12] | [13] | [14] | [15] | [16] | [17] | [18] | [19]

N[C@@H](Cc1c[nH]c2ccccc12)C(=O)O
inactive: [1] | [2] | [3] | [4] | [5] | [6] | [7] | [8] | [9] | [10] | [11] | [12] | [13] | [14] | [15] | [16] | [17] | [18] | [19] | [20]

CCc1nc(N)nc(N)c1-c1ccc(Cl)cc1
inactive: [1] | [2] | [3] | [4] | [5] | [6] | [7] | [8] | [9] | [10] | [11] | [12] | [13] | [14] | [15] | [16] | [17] | [18] | [19] | [20]

CC(C)c1cccc(C(C)C)c1NC(=O)NS(=O)(=O)c1cc(C(C)(C)O)co1
inactive: [1] | [2] | [3] | [4] | [5] | [6] | [7] | [8] | [9] | [10] | [11] | [12] | [13] | [14] | [15] | [16] | [17] | [18] | [19]

C=CCCCCCCCCCCCC
inactive: [1] | [2] | [3] | [4] | [5] | [6] | [7] | [8] | [9] | [10] | [11] | [12] | [13] | [14] | [15] | [16] | [17] | [18] | [19]

CN(C)C(=O)NC1(c2ccccc2)CCN(CC[C@@]2(c3ccc(F)c(F)c3)CN(C(=O)c3ccccc3)CCO2)CC1
active: [8] 14.2 µM
inactive: [1] | [2] | [3] | [4] | [5] | [6] | [7] | [9] | [10] | [11] | [12] | [13] | [14] | [15] | [16] | [17] | [18] | [19]

Oc1ccccc1O
active: [2] 14.1 µM | [4] 5.64 µM | [5] 10.2 µM | [8] 12 µM | [9] 13.3 µM | [12] 11.2 µM | [14] 2.5 µM | [16] 4.58 µM | [19] 4.75 µM
inactive: [1] | [3] | [6] | [7] | [10] | [11] | [13] | [15] | [17] | [18]

Cc1cc(Cc2ccc(N)c(C)c2)ccc1N
active: [8] 3.12 µM
inactive: [1] | [2] | [3] | [4] | [5] | [6] | [7] | [9] | [10] | [11] | [12] | [13] | [14] | [15] | [16] | [17] | [18] | [19] | [20]

CCCCC(CC)CO (stereo not given)
inactive: [1] | [2] | [3] | [4] | [5] | [6] | [7] | [8] | [9] | [10] | [11] | [12] | [13] | [14] | [15] | [16] | [17] | [18] | [19]

Source: PubChem BioAssay (EPA / NIEHS)
